# DSG3 Ab inh = inhibitors of pemphigus antibody binding to DSG3, primary screen, biochemical, bead-based, flow cytometry, scFv-GFP. Desmoglein-3 (Homo sapiens), P32926. DSG3-coupled beads, scFv-anti-DSG3-GFP binding; hits give low values. binding (percent of control), % at 10 µM. 310,000 tested, 0.48% active. AID 588358, 2011;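 active = binding more than 3 SD below its plate's average and above zero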;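 also: hits lower antibody fragment binding to DSG3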
# MsrA act = bovine MsrA enzyme activators, primary screen, biochemical, absorbance, HTS; purified bovine MsrA, absorbance read-out; AID 602163, 2012; activation, % at 10.6 µM; Methionine sulfoxide reductase A (Bos taurus); 360,000 tested, 0.3% active; in the data active = activation above about 7.5%
# DAGLB inh = DAGLB lipase inhibitors, primary screen, biochemical, fluorescence, HTS; AID 504411, 2011; 340,000 tested, 0.059% active; Diacylglycerol lipase-beta (Homo sapiens), Q8NCG7; HEK293T DAGLB membrane lysate, EnzChek fluorogenic substrate; inhibition, % at 5.17 µM; in the data active = inhibition above about 34%
# NadD inh = inhibitors of S. aureus NadD, primary screen, biochemical, colorimetric, uHTS; 360,000 tested, 0.78% active; inhibition, % at 20 µM; AID 602399, 2012; purified NadD enzyme, colorimetric absorbance read-out; in the data active = inhibition above about 26%
# MsrA inhibitor = bovine MsrA enzyme inhibitors, primary screen, biochemical, absorbance, HTS; inhibition, % at 15.5 µM; 360,000 tested, 0.75% active; AID 651718, 2012; Methionine sulfoxide reductase A (Bos taurus); purified bovine MsrA, absorbance read-out; in the data active = inhibition above about 4.5%
# rCAG binder = binders of r(CAG) RNA repeats, primary screen, biochemical, fluorescence | 370,000 tested, 1.3% active | inhibition, % at 3 µM | r(CAG) RNA repeat, TO-PRO-1 dye displacement fluorescence | AID 651821, 2012;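 active = inhibition above the plate cutoff, the mean of all test compounds on that plate plus 3 SD, cut at about 35% in these data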;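 also: higher means more dye released from RNA so lower well fluorescence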
# rCAG bind conf = small molecules binding CAG repeat RNA – biochemical, fluorescence, confirmation; 4,300 tested, 70% active; shares compounds with rCAG binder; inhibition, % at 3 µM; r(CAG) RNA repeat, TO-PRO-1 dye displacement fluorescence;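 active = inhibition above a per-plate cutoff, the mean inhibition of sample wells plus 3 SD, cut at about 35% in these data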;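 also: loss of TO-PRO-1 fluorescence as compound displaces dye from 1x1 AA loop RNA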
# dCAG dye counter = displacement of TO-PRO-1 from CAG DNA duplex, counter-screen for rCAG RNA repeat binder project, biochemical, fluorescence, TO-PRO-1 dye, d(CAG) DNA oligo; shares compounds with rCAG binder; d(CAG) DNA oligo TO-PRO-1 dye displacement; inhibition, % at 3 µM; 4,300 tested, 94% active;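 active = inhibition above its plate's cutoff, the mean test-well inhibition plus 3 SD, cut at about 4.8% in these data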;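 also: hits displace the dye from DNA and so lower well fluorescence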
# Hits are given with their value; - = inactive; . = no result given. Only some compounds are listed: those with a hit (about 3.2% of all), similar ones and a draw of the others.
SMILES,DSG3 Ab inh,MsrA act,DAGLB inh,NadD inh,MsrA inhibitor,rCAG binder,rCAG bind conf,dCAG dye counter
Cn1cccc1/C=C1/C(=O)NC(=O)N(Cc2ccccc2)C1=O,-,-,-,-,-,49,-,-
COC(=O)C1(C(=O)O)Cc2cc([N+](=O)[O-])ccc2N2CCCC21 (stereo unspecified),-,-,-,-,-,-,.,.
O=C1NC(=S)N(c2ccccc2F)C(=O)/C1=C\c1cccs1,-,-,-,-,-,-,.,.
CC(C)c1ccc(-n2c(O)c(/C=N/NC(=O)c3ccccc3O)c(=O)[nH]c2=S)cc1,-,-,-,-,-,82,78,43
O=C(N/N=C1/CN2CCC1CC2)c1cc2ccccc2cc1O,-,-,-,-,-,49,-,-
Cn1cccc1/C=C1/C(=O)NC(=S)N(Cc2ccc(F)cc2)C1=O,70,-,-,45,-,74,51,30
Cn1cccc1/C=C1\C(=O)NC(=O)N(Cc2ccccc2)C1=O,-,-,-,-,-,40,-,-
CC1=NN(c2ccccc2)C(=O)/C1=C/c1c(O)[nH]c(=S)[nH]c1=O,-,-,-,-,-,-,.,.
COC(=O)C1=C(c2cccc(C#N)c2)C[C@@H]2CC[C@H]1N2C(=O)NCc1cccc2ccccc12,-,-,-,-,-,-,.,.
Cn1cccc1/C=C1/C(=O)NC(=O)N(Cc2ccc(F)cc2)C1=O,-,-,-,-,-,41,-,-
CCOc1ccc(N2C(=O)/C(=C\c3cccs3)C(=O)NC2=S)cc1,.,.,.,.,-,39,-,7.3
CCCCn1c(=O)c(C=Nc2ccc(Cl)cc2)c(O)n(Cc2ccco2)c1=O,-,-,-,-,-,-,.,.
O=C(Nc1cccc(Cl)c1)OCC#CCN1CCCC1,-,-,-,-,-,-,.,.
CN(C)[C@@H]1C(=O)C(C(N)=O)=C(O)[C@@]2(O)C(=O)C3=C(O)c4c(O)cccc4[C@@](C)(O)C3[C@H](O)C12 (stereo partly specified),-,-,-,-,-,55,-,7.5
C=CCN1C(=O)NC(=O)/C(=C/c2cccn2C)C1=O,-,-,-,-,-,-,.,.
COc1ccc(CN2C(=O)NC(=O)/C(=C/c3cc(OC)c(OC)c(OC)c3)C2=O)cc1,.,-,-,-,-,-,.,.
C=CCn1c(O)c(/C(C)=N/NC(=S)Nc2ccccc2)c(=O)[nH]c1=O,-,-,-,-,-,37,44,13
Cc1cc(OCC(=O)NCc2ccncc2)c2c3c(c(=O)oc2c1)CCC3,-,-,-,-,-,-,.,.
Cc1cc(OCC(=O)NC(Cc2ccc(Cl)cc2)C(=O)O)c2c3c(c(=O)oc2c1)CCCC3 (stereo unspecified),-,-,-,-,-,63,66,27
CC(C)n1c(=O)c(C=Nc2ccc(S(N)(=O)=O)cc2)c(O)n(Cc2ccco2)c1=O,-,-,-,-,-,35,-,9.8

# Screening results (PubChem)
